Where a name gives a salt, the structure may show the parent alone.
Test system: A431
Experiment: whole-cell filipin (free cholesterol) integrated intensity, Z-score; higher = more cholesterol staining
Conditions: compound concentration in added solution (µM; 5 µl added to 20 µl cells): 10; 18 h
How it was run: (§1)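 Duplicate 384-well imaging plates were prepared with 5 µl of 10 µM compound solution per well, and 3,500 HeLa MZ or A431 cells in 20 µl were added on top. Following 18 h of incubation and fixation in 4% PFA, cells received 6C4 anti-LBPA antibody, filipin, propidium iodide and CellTracker green. Four images per well at 20× were segmented in MetaXpress to yield per-cell integrated LBPA or filipin intensity, whole-cell or within LBPA endosomes. These intensities are reported as Z-scores normalised in AcuityXpress.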

Compound | whole-cell filipin (z-score)
CNNCc1ccc(C(=O)NC(C)C)cc1 [Procarbazine hydrochloride] | -0.286
CC(C)NNC(=O)c1ccncc1 [Iproniazide phosphate] | -0.562
Cc1cc(-n2c(=O)[nH]c(=O)n(C)c2=O)ccc1Oc1ccc(SC(F)(F)F)cc1 [Toltrazuril] | -0.109
Cc1c(NC(=O)c2cccnc2)c(=O)n(-c2ccccc2)n1C [Nifenazone] | -0.738
C[C@@H](O)[C@H]1C(=O)N2C(C(=O)O)=C(SCCNC=N)C[C@H]12 [Imipenem] | -0.414
CN(C)CC/C=C1\c2ccccc2CSc2ccccc21 [Dosulepin hydrochloride] | 1.17

Test system: HeLa MZ
Experiment: as above
Conditions: compound concentration in added solution (µM; 5 µl added to 20 µl cells): 10; 18 h
How it was run: as §1

Compound | whole-cell filipin (z-score)
CN1CCN(CC(=O)N2c3ccccc3C(=O)Nc3cccnc32)CC1 [Pirenzepine dihydrochloride] | -0.725
O=C(O)/C=C/c1ccc(Cn2ccnc2)cc1 [Ozagrel hydrochloride] | 0.704
CC(=O)[C@H]1CC[C@H]2[C@@H]3C=CC4=CC(=O)CC[C@@]4(C)[C@@H]3CC[C@]12C [Dydrogesterone] | 0.0624
COc1ccc2cc([C@H](C)C(=O)O)ccc2c1 [Naproxen] | -0.439
CC(=O)[C@H]1CC[C@H]2[C@@H]3C[C@H](C)C4=CC(=O)CC[C@]4(C)[C@H]3[C@@H](O)C[C@]12C [Medrysone] | 0.163
CCCCc1oc2ccccc2c1C(=O)c1cc(I)c(OCCN(CC)CC)c(I)c1 [Amiodarone hydrochloride] | 0.182
CN(C)CCC(c1ccc(Br)cc1)c1ccccn1 (stereo not given) [Brompheniramine maleate] | -0.596
CCN(CC)C(C)CN1c2ccccc2Sc2ccccc21 (stereo not given) [Ethopropazine hydrochloride] | 2.95
O=C(O)c1cc(/N=N/c2ccc(S(=O)(=O)Nc3ccccn3)cc2)ccc1O [Sulfasalazine] | 1.46
CCCc1ncc(C[n+]2ccccc2C)c(N)n1 [Amprolium hydrochloride] | -0.0131
Cc1ncc([N+](=O)[O-])n1CC(C)O (stereo not given) [Secnidazole] | -0.327
OC(CCN1CCCCC1)(c1ccccc1)C1CC2C=CC1C2 (stereo not given) [Biperiden hydrochloride] | -0.585
NC12CC3CC(CC(C3)C1)C2 [Adamantamine fumarate] | -0.605
OCCN1CCN(CCCN2c3ccccc3C=Cc3ccccc32)CC1 [Opipramol dihydrochloride] | -0.0646
COc1cc(NS(=O)(=O)c2ccc(N)cc2)ncn1 [Sulfamonomethoxine] | 0.0403
Cc1cc(-c2ccccc2)nnc1NCCN1CCOCC1 [Minaprine dihydrochloride] | -0.799
Clc1ccc2nsnc2c1NC1=NCCN1 [Tizanidine HCl] | -0.51
CN(C)CCOC(c1ccccc1)c1ccccc1 [Diphenhydramine hydrochloride] | -0.63
CN(C)CCCO[C@@H]1[C@H]2OC(C)(C)O[C@H]2O[C@@H]1[C@H](O)CO [Amiprilose hydrochloride] | -0.369
NC(=O)N/N=C/c1ccc([N+](=O)[O-])o1 [Nitrofural] | -0.478

Compound | whole-cell filipin (z-score)
N[C@@H](C(=O)N[C@@H]1C(=O)N2C(C(=O)O)=C(Cl)CS[C@H]12)c1ccccc1 [Cefaclor hydrate] | -0.368
COc1ccc(C(=O)NCc2ccc(OCCN(C)C)cc2)cc1OC [Itopride] | -0.665
CC1(C)O[C@@H]2C[C@H]3[C@@H]4C[C@H](F)C5=CC(=O)C=C[C@]5(C)[C@@]4(F)[C@@H](O)C[C@]3(C)[C@]2(C(=O)CO)O1 [Fluocinolone acetonide] | 0.13
NCC[C@H](O)C(=O)N[C@@H]1C[C@H](N)[C@@H](O[C@H]2O[C@H](CN)[C@@H](O)[C@H](O)[C@H]2O)[C@H](O)[C@H]1O[C@H]1O[C@H](CO)[C@@H](O)[C@H](N)[C@H]1O [Amikacin hydrate] | -0.44
CC(C)c1c(C(=O)Nc2ccccc2)c(-c2ccccc2)c(-c2ccc(F)cc2)n1CC[C@@H](O)C[C@@H](O)CC(=O)O [Atorvastatin] | -0.402
CCOC(=O)O[C@]1(C(=O)COC(=O)CC)CC[C@H]2[C@@H]3CCC4=CC(=O)C=C[C@]4(C)[C@H]3[C@@H](O)C[C@@]21C [Prednicarbate] | 0.0462
CC(=O)N[C@@H](CS)C(=O)O [Acetylcysteine] | -0.751
CCCCC(CC)CN1CN(CC(CC)CCCC)CC(C)(N)C1 (stereo not given) [Hexetidine] | -0.0808
Cc1ccc2c(c1)c1c3n2CCNC3CCC1 (stereo not given) [Pirlindole mesylate] | 0.474
CCN1CCN(C(=O)N[C@@H](C(=O)N[C@@H]2C(=O)N3[C@@H]2SC(C)(C)[C@@H]3C(=O)O)c2ccccc2)C(=O)C1=O [Piperacillin sodium salt] | -0.425
NC(=O)N1c2ccccc2C=Cc2ccccc21 [Carbamazepine] | -0.708
CN1CCC(=C2c3ccccc3C=Cc3ccccc32)CC1 [Cyproheptadine hydrochloride] | -1.18
CC(=O)c1ccc(S(=O)(=O)NC(=O)NC2CCCCC2)cc1 [Acetohexamide] | -0.947
CNNCc1ccc(C(=O)NC(C)C)cc1 [Procarbazine hydrochloride] | -0.325
CC(C)NNC(=O)c1ccncc1 [Iproniazide phosphate] | -0.228
Cc1cc(-n2c(=O)[nH]c(=O)n(C)c2=O)ccc1Oc1ccc(SC(F)(F)F)cc1 [Toltrazuril] | 0.0439
Cc1c(NC(=O)c2cccnc2)c(=O)n(-c2ccccc2)n1C [Nifenazone] | -0.647
C[C@@H](O)[C@H]1C(=O)N2C(C(=O)O)=C(SCCNC=N)C[C@H]12 [Imipenem] | 0.00347
CN(C)CC/C=C1\c2ccccc2CSc2ccccc21 [Dosulepin hydrochloride] | 0.164

From the supplement of paper PMC6607015
